Assay outcomes from PubChem BioAssay.
ClpP mod = qHTS Assay for Activators of ClpP. ATP-dependent Clp protease proteolytic subunit (Bacillus subtilis (strain 168)), P80244. purified B. subtilis ClpP, FRET peptide cleavage, 20 min. Potency, µM (top dose mostly 57.5 µM), for inactives: at the top dose activity change, negative = active. 340,000 compounds, 1.9% hits; active = well fitted falling curve with a large enough effect; inconclusive = small, poorly fitted or top-dose-only effect; inactive = no such curve, though single readings can be large or run the other way; note: potency is the fitted concentration of half-maximal effect; the source files actives as falling curves though it sought activators and does not explain the sign; nearly all actives have a fitted effect of over 65% in size
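Buffer: 100 mM Tris/HCl pH8, 100 mM KCl, 0.05% low protease BSA, 2.5% glycerol, 0.01% Tween-20. ClpP 10 microg/mL final; 20 min RT; delta FRET normalized to ADEP and DMSO controls.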
KCNH2 3.1 block = qHTS for Inhibitors of KCHN2 3.1: Mutant qHTS; 340,000 compounds, 0.95% hits; activity change, % (tested at about 1.8 µM); U2OS KCNH2 3.1, thallium flux FluxOr; stronger effect = lower value; Potassium voltage-gated channel subfamily H member 2, brain isoform KCNH2 3.1 (human); AID 720553, 2013;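 active = maximum activity change below -70%; inconclusive = maximum activity change from -70% to -50%; inactive = maximum activity change above -50%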;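 note: thallium influx rate constant from kinetic fluorescence after stimulation buffer; % is set by controls: 0 for no effect and ±100 for the full control effect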
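Virally transduced U2OS (3.1 isoform, 4 h infection in dark at RT) → overnight 37 C → FluxOr + Red40 in HBSS/HEPES, 45 min → stimulation buffer, 2 min kinetic read → rate constant vs DMSO controls.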
hERG WT inh = qHTS for Inhibitors of KCHN2 3.1: Wildtype qHTS. 340,000 compounds, 0.37% hits. U2OS, BacMam KCNH2, thallium flux FluxOr; stronger effect = lower value. AID 720551, 2013. Voltage-gated inwardly rectifying potassium channel KCNH2 (Homo sapiens), Q12809. activity change, % at 1.84 µM;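 active = maximum activity change below -70%; inconclusive = maximum activity change between -70% and -50%; inactive = maximum activity change above -50%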; note: % is set by controls: 0 for no effect and ±100 for the full control effect
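U2OS cells were transduced with wild-type KCNH2 virus (2.03 x 10^8 / mL) for 4 h at room temperature, then cultured overnight at 37 C. Thallium flux was read with FluxOr dye. Rate constants were normalized to DMSO controls.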
Chronic BCR inh = qHTS Assay to Find Inhibitors of Chronic Active B-Cell Receptor Signaling; ABC-DLBCL IkBa-CBG/CBR reporter, luminescence ratio, 4 h; 340,000 compounds, 0.05% hits; Potency, µM (doses to about 46.1 µM), for the others: top-dose activity change, negative = inhibition, hits mostly inhibitors; active = well fitted inhibition curve with a large enough effect in the signal ratio, with a control signal flat, not every such curve was filed as active; inconclusive = small, poorly fitted or top-dose-only effect, or effect the other way, or a change in a side signal; the % refers to the signal ratio;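 note: potency is the fitted concentration of half-maximal effect; plate controls were basal doxycycline-induced cells for no effect and cells given 10 µM MG132 for full effect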
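Cell line TMD8 (human ABC DLBCL), stably expressing tet-inducible CBG68-IkBa fusion and CBR; IMDM/0.5% FBS; cpd up to 46 uM; dox induction, 4 h, 37C/5% CO2; dual luminescence; green/red ratio; MG132 control.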
12-LOX inh = Primary qHTS assay for inhibitors of human arachidonate 12S-lipoxygenase (ALOX12): Round 2 | Potency, µM (highest dose often 108 µM), inactives show at the top dose activity change, negative = inhibition, usual class: inhibitors | 580,000 compounds, 1.1% hits | purified 12hLO, xylenol orange hydroperoxide absorbance | AID 1671190, 2021; active = well fitted inhibition curve with a large enough effect; inconclusive = small, poorly fitted or top-dose-only effect, or another doubt; inactive = no such curve, though single readings can be large or run the other way; note: potency is the fitted concentration of half-maximal effect; % is set by controls: 0 for no effect and ±100 for the full control effect
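Hydroperoxide product was detected by ferrous iron/xylenol orange as the 573 to 405 nm absorbance ratio. Arachidonic acid at 40 uM (final) was turned over for 30 min at room temperature by 150 nM human 12hLO, pH 7.0 Hepes buffer, after 15 min compound preincubation.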
LDHA block = qHTS assay for inhibitors of human lactate dehydrogenase; purified LDHA, NADH/diaphorase-resazurin fluorescence; stronger effect = lower value; activity change, % (values are at about 110 or 230 µM); 480,000 compounds, 0.15% hits; AID 1347041, 2019; in the data active = activity change below about -30%; inconclusive = mostly about -25% to -30%;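 note: plate controls were DMSO wells for no effect and wells without enzyme for full effect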
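Human LDH5 (2 nM) was incubated with 0.06 mM NADH and 0.2 mM pyruvate for 5 min at room temperature in Tris pH 7.4. Remaining NADH was coupled through diaphorase/resazurin, and resorufin fluorescence was read at 0 and 20 min.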
* hit, by the source's call; ? = inconclusive; . = no result given; [ ] = dose if it differs, or a comment. Shown are actives, neighbours in structure and some others; about 3% of the full set was active somewhere.

SMILES | ClpP mod | KCNH2 3.1 block | hERG WT inh | Chronic BCR inh | 12-LOX inh | LDHA block
COc1cc(C(=O)/C(=C/c2cccnc2)c2nc3ccccc3o2)cc(OC)c1OC | . | . | . | . | -2% | -13
CCCS(=O)(=O)c1c(S(=O)(=O)CCC)c2c(N)cccn2c1C(=O)c1ccc(Br)cc1 | 1% | -13 | -12 | ? | 6.3µM* | 8
Nc1nnc(-c2cc3ccccc3oc2=O)s1 | 25µM* | 19 | -7 | ? | 26% | -1
c1cncc(-c2ccc3ncnc(NCc4cccs4)c3c2)c1 | . | . | . | ? | -7% | -8
O=C(CCS(=O)(=O)c1cc2c3c(c1)CCN3C(=O)CC2)Nc1cccc(Br)c1 | 0% | . | . | . | 45µM* | -2
CC(C)c1ccc(C(=O)Nc2ccc(CN3CCOCC3)cc2)cc1 | . | -76* | 9 | 4% | -5% | -10
C/C(=N/Nc1ccccc1C(F)(F)F)c1ccccc1Br | . | . | . | . | ? | -4
CC(C)NC(=O)C[C@@H]1O[C@H](CNC(=O)C2CC2)[C@@H](O)[C@H]1O | . | . | . | . | 56µM* | .
Cc1c(Cl)ccc2c(C(=O)NC3CCCCC3)cc(-c3ccccc3)nc12 | . | . | . | . | 20% | 1
CC(Oc1ccccc1)C(=O)N1CCC2(CC1)NC(=O)N(c1ccccc1Cl)N2 (stereo not given) | . | . | . | . | 1.4µM* | .
CCN1CCN(c2nc3ccccc3nc2C(C#N)S(=O)(=O)c2ccc(OC)cc2)CC1 (stereo not given) | . | . | . | . | 18µM* | 7
CCOC(=O)c1c(N)c(C#N)c2n1CCCCC2 | -2% | -2 | 7 | 2% | -9% | -1
N#Cc1nc(-c2ccc([N+](=O)[O-])cc2)oc1NC1CCCCC1 | . | . | . | . | -6% | 1
O=C(CCS(=O)(=O)c1ccc(Cl)cc1)NCCN1C(=O)S/C(=C\c2ccccc2F)C1=O | 28µM* | 7 | -3 | 3% | -14% | 2
c1cc(-c2cc(-c3ccc4cn[nH]c4c3)cn3cncc23)ccn1 | . | . | . | . | 4%[176 µM] | .
O=C(NCCc1cccs1)c1ccc(Cn2c(SCc3ccc(F)cc3)nc3cccnc32)cc1 | 25µM* | . | . | . | -6% | -8
Cc1ccc(C2Cc3ccccc3N2)c(C)c1 (stereo not given) | . | . | . | . | ? | -14
Cc1cn2nc(-c3nc(C4CCCN(C(=O)c5ccc(C)c(F)c5)C4)no3)cc2c(=O)[nH]1 (stereo not given) | . | . | . | . | 53% | .
COc1ccc(Nc2nnc(SC(C(=O)Nc3cc(C)ccc3C)c3ccccc3)s2)cc1 (stereo not given) | . | -6 | 1 | 0% | ? | -5
Brc1cccc[n+]1CCCCCC[n+]1ccccc1Br | -2% | . | . | . | . | -60*
COc1ccc2cc(-c3cc(C(=O)O)c4ccccc4n3)ccc2c1 | 25µM* | -3 | -22 | ? | ? | 11
CCOC(=O)c1ccc(CC(=O)c2oc3cc(O)ccc3c2C)o1 | 32µM* | -8 | -16 | -1% | 16µM* | 1
O=C(Cc1cccs1)Nc1ccc(-c2nc3ccccc3[nH]2)cc1 | ? | 5 | -8 | ? | -1% | -4
O=C(CSc1ccccc1)N1CCN(S(=O)(=O)c2ccccc2)CC1 | -7% | . | 0 | -1% | -13% | -5
C[C@]1(OC(=O)/C=C/c2ccccc2)C[C@@H](O)[C@]2(O)C=CO[C@@H](O[C@@H]3O[C@H](CO)[C@@H](O)[C@H](O)[C@H]3O)[C@@H]21 | 2% | 3 | -1 | -1% | -1% | -1
SMILES | ClpP mod | KCNH2 3.1 block | hERG WT inh | Chronic BCR inh | 12-LOX inh | LDHA block
CC1(C)CC(=O)C(C=NCCCN2CCOCC2)=C(O)C1 | -1% | -16 | -10 | 4% | ? | -2
COC(=O)c1cc(Br)ccc1N(Cc1cc(OC)cc(OC)c1)S(C)(=O)=O | 2% | 1 | -4 | 2% | -22% | 2
COc1ccc(-n2nc(C3CCN(C(=O)c4cccc(OC)c4)CC3)[nH]c2=O)cc1 | . | . | . | . | 1% | .
O=C(O)CN1C(=O)/C(=C/c2ccc(N3CCCCC3)o2)SC1=S | 0% | -13 | -1 | ? | ? | 3
Cc1cc(C)c(NC(=S)N(CCN(C)C)C(C)c2cccnc2)c(C)c1 (stereo not given) | 16µM* | 12 | -2 | -5% | 0% | -13
COc1cc2cc(CN(Cc3nnnn3Cc3ccccc3)CC3CCCO3)c(=O)[nH]c2cc1OC (stereo not given) | 28µM* | 4 | 1 | -14% | -19% | -2
O=c1oc2cc(OCc3c(F)c(F)c(F)c(F)c3F)ccc2cc1-c1ccccn1 | 16µM* | 2 | -4 | 3% | -10% | -7
c1ccc2c(c1)nnn2Cc1nnc2sc(-c3ccc4c(c3)OCCO4)nn12 | 32µM* | 0 | 3 | 8% | ? | -9
COCCn1c(SCC(=O)NCc2ccc3c(c2)OCO3)nnc1C(C)C | -1% | -4 | 9 | -4% | 8% | -7
COC(=O)c1ccc2nc(Nc3nc4c(F)cc(F)cc4s3)sc2c1 | 32µM* | 22 | 1 | ? | 7% | -2
COc1ccc(CCNC(=O)C2CC(c3cc(OC)c(OC)c(OC)c3)=NO2)cc1OC (stereo not given) | . | . | . | . | -7% | 3
Cc1ccccc1C(=O)N1CCC(c2nn(-c3ccccc3)c(=O)[nH]2)CC1 | . | . | . | . | 35% | .
COc1ccc(CCNC(=S)NNC(=O)c2c(Br)c(C)nn2C)cc1OC | -2% | -75* | 7 | -4% | -3% | 0
CCN(CC)CCN1C(=O)c2ccccc2NC1c1ccc(F)cc1 (stereo not given) | 32µM* | -27 | 65 | -6% | ? | -3
O=C1NC(c2ccccc2)Nc2c1sc(=S)n2-c1ccccc1 (stereo not given) | . | 12 | 1 | 2% | 45µM* | -2
Cc1ccc(S(=O)(=O)Nc2ccc(Nc3nccn4c(-c5ccc6ccccc6c5)cnc34)cc2)cc1 | -25% | . | . | . | ? | -87*
CCc1ccccc1S(=O)(=O)N1CCC2(CC1)C(=O)N(CC)c1ccccc12 | . | . | . | . | 19% | .
CC(C)(C)c1ccc(C(=O)N/C(=C\c2ccco2)C(=O)Nc2ccccc2C(=O)O)cc1 | . | 2 | 0 | 16% | 32µM* | 1
CC1CCCC(NC(=S)NC(=O)c2ccccc2Br)C1C (stereo not given) | 1% | -3 | -9 | ? | 22µM* | 1
